Data as given in PubChem BioAssay (NCI).
The panel holds about 79,000 compounds, 15% with a hit somewhere; the sample as a whole holds those more often. Calls of active or inactive are those of the source. Rule as the data show it: active = growth inhibition above about 70%; inactive = the rest.

Assays:
[1] = NCI Yeast Anticancer Drug Screen. Data for the rad50 strain (AID 155);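 also: 0% = growth of vehicle-only cultures of the same strain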; conditions: S. cerevisiae rad50 strain growth inhibition; at 50.0 µM; active compounds read high
Summary of the method: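 Vehicle-treated cultures provide the reference for the growth inhibition reported for compound-exposed, repair-deficient yeast.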

[2] = NCI Yeast Anticancer Drug Screen. Data for the mec2-1 strain (AID 157); conditions: S. cerevisiae mec2-1 strain, at 50.0 µM, active compounds read high
Summary of the method: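 mec2-1 yeast strain, carrying an alteration in DNA damage repair or cell cycle control, was exposed to compounds; growth inhibition was measured relative to vehicle-treated controls.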

[3] = NCI Yeast Anticancer Drug Screen. Data for the sgs1 mgt1 strain (AID 161);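 also: 0% = growth of cultures given vehicle only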; conditions: S. cerevisiae sgs1 mgt1 strain, at 50.0 µM, active compounds read high
Summary of the method: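 Compounds are added to genetically altered yeast, and growth is compared with cultures given vehicle alone to give percent inhibition.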

[4] = NCI Yeast Anticancer Drug Screen. Data for the cln2 rad14 strain (AID 165);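 also: 0% = growth equal to vehicle treated cultures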; conditions: S. cerevisiae cln2 rad14 strain, at 50.0 µM, active compounds read high
Summary of the method: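 Yeast carrying cln2 and rad14 alterations (cell cycle control and DNA damage repair) were exposed to compounds. Growth inhibition was measured against vehicle-treated controls.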

[5] = NCI Yeast Anticancer Drug Screen. Data for the bub3 strain (AID 167); conditions: S. cerevisiae bub3 mutant strain, at 50.0 µM, active compounds read high
Summary of the method: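 Mutant yeast screening strain plus compound; vehicle-treated cultures serve as the 0% inhibition reference.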

[6] = NCI Yeast Anticancer Drug Screen. Data for the mlh1 rad18 strain (AID 175); conditions: S. cerevisiae mlh1 rad18 strain growth inhibition; at 50.0 µM; active compounds read high
Summary of the method: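 Growth inhibition of the yeast strain was measured after compound exposure and expressed relative to vehicle-treated controls. The strain carries defined defects in DNA damage repair.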

Measured: growth inhibition

Cn1c(-c2ccc(Br)cc2)cc2[nH]c(=S)nc(N)c2c1=O
inactive: [1] -16.8% | [2] -23.9% | [3] -14% | [4] -12.3% | [5] -7.75% | [6] 2.5%

CC1C2CC(C3(C)OCCO3)CCC2(C)CCC12OCCO2 (stereo unspecified)
inactive: [1] 1.65% | [2] 16.9% | [3] 3.15% | [4] 11.5% | [5] 2.9% | [6] 5.4%

CC(=O)OCC(C)(C(N)=O)c1ccccc1 (stereo unspecified)
inactive: [1] -36.9% | [2] -9.15% | [3] -5.5% | [4] -32% | [5] -5.9% | [6] 1.85%

NC(=O)[C@@H]1CCCN1C(=O)c1cccnc1
inactive: [1] -14.9% | [2] -18.2% | [3] -12.9% | [4] -14.7% | [5] 4.75% | [6] -13%

CC1(CCl)C(=O)C=Cc2ccccc21 (stereo unspecified)
inactive: [1] 6.45% | [2] 0.7% | [3] -5.1% | [4] -6.8% | [5] 5.3% | [6] -3.45%

O=C(N1CCOCC1)C12OC3CC(CC(C3)O1)O2
inactive: [1] 8.5% | [2] 1.95% | [3] 3.45% | [4] 11.2% | [5] 17.6% | [6] 4.65%

O=[N+]([O-])c1ccccc1N=NNc1ccccc1[N+](=O)[O-]
inactive: [1] 9.65% | [2] -4% | [3] 1.9% | [4] -26.6% | [5] 3.1% | [6] 3%

O=CNc1ccccc1O
inactive: [1] -2.55% | [2] -17.5% | [3] -25% | [4] 19.9% | [5] -14.3% | [6] 14.9%

Cc1ccc(NC(=O)/C(CC(=O)c2c[n+](=O)c3ccccc3n2O)=N\NC(=O)C[n+]2ccccc2)cc1
inactive: [1] 14.1% | [2] -1.25% | [3] -1.75% | [4] 24.8% | [5] 20.3% | [6] -0.85%

O=CNc1ccccc1Cc1ccccc1
inactive: [1] 13.2% | [2] -24% | [3] 4.5% | [4] 7.85% | [5] 4.25% | [6] 1.65%

Cc1nc(Cl)c2cnccn12
inactive: [1] -4.2% | [2] -1.85% | [3] 7.8% | [4] -37.5% | [5] -1.25% | [6] 0.2%

N#Cc1c(-c2ccccc2)nc(-c2ccccc2)sc1=S
active: [6] 73.8%
inactive: [1] 12.1% | [2] -0.7% | [3] 42% | [4] 4.55% | [5] 48.1%

CC1(c2nc3ccccc3s2)CCCO1 (stereo unspecified)
inactive: [1] -6.1% | [2] 23.8% | [3] 7.6% | [4] -13.7% | [5] 7.55% | [6] 8.4%

CC(C)N1C(=O)NC(=O)C12CCN(Cc1ccccc1)CC2
inactive: [1] -1.5% | [2] -1.65% | [3] -5.9% | [4] -1.7% | [5] 11.6% | [6] -13.7%

CC(C)CCOc1ccc(C(N)=S)c2ccccc12
active: [1] 80% | [2] 96.8% | [3] 96.4% | [5] 84% | [6] 95.2%
inactive: [4] 68.5%

CCOC(=O)c1cc(C=O)nc2c(Cl)cc(Cl)cc12
inactive: [1] 18.7% | [2] 6.25% | [3] 22.4% | [4] 5.9% | [5] 3.8% | [6] 17.6%

CCCCCSc1nc2c([nH]1)c(=O)n(C)c(=S)n2C
inactive: [1] 14.5% | [2] -6.35% | [3] 1.95% | [4] -8.8% | [5] 0.6% | [6] -15.6%

O=C(O)c1cc(C(=O)O)c(-c2ccccc2)c(-c2ccccc2)c1
inactive: [1] 8.9% | [2] 2.25% | [3] -4.05% | [4] 0.65% | [5] 1.4% | [6] -5.3%

CCC(C(O)c1ccccc1)[N+](=O)[O-] (stereo unspecified)
inactive: [1] 54.8% | [2] 31.3% | [3] 9.5% | [4] -8.75% | [5] -11.1% | [6] 10.3%

C=C1CC(C)(C)CN(Cc2ccc([N+](=O)[O-])cc2)C(C(=O)OC)=C1C(=O)OC
inactive: [1] 20.4% | [2] -2.55% | [3] 24.4% | [4] 16.8% | [5] -13.8% | [6] 13.2%

C=C1[C@@H]([C@@]2(C)C=CC(=O)C(C)(C)[C@@H]2CC(=O)OC)CC[C@@]2(C)C(c3ccoc3)OC(=O)[C@H]3O[C@]132 (stereo partly specified)
inactive: [1] -3.35% | [2] -1.5% | [3] 16.9% | [4] 15.5% | [5] 16.4% | [6] -34.5%

C/C=C1\C(=O)OC2CCN3CCC(COC(=O)C(C)(O)C(C)C1O)C23 (stereo unspecified)
inactive: [1] 11.2% | [2] -7.65% | [3] -24.6% | [4] -13.7% | [5] -46.5% | [6] -60.2%

O=c1oc2c(CN3CCOCC3)c(O)ccc2c2c1CCCC2
inactive: [1] 24.8% | [2] 21.5% | [3] 22.8% | [4] 29.9% | [5] 43.6% | [6] 31.9%

COc1ccccc1C(=O)Nc1c(C)cccc1Cl
inactive: [1] -0.45% | [2] -25.9% | [3] -0.8% | [4] 0.4% | [5] -10% | [6] 7%

COc1ccc(CC2OC(C)CC(C)(C)O2)cc1 (stereo unspecified)
inactive: [1] 38.2% | [2] -12.2% | [3] 4.75% | [4] -55.8% | [5] -4.5% | [6] 37.2%

COC(=O)C(O)(C(=O)OC)C1=C(N)C(=O)c2ccccc2C1=O
inactive: [1] 28.9% | [2] 17.1% | [3] 17.8% | [4] -5.4% | [5] 40.8% | [6] 28.3%

COc1ccc(-c2nnc(-c3ccc(OC)cc3)o2)cc1
inactive: [1] 20.1% | [2] -2.85% | [3] 16.5% | [4] 0.2% | [5] 1.15% | [6] -7.95%

O=[N+]([O-])c1nccn1CCC[n+]1cccc2ccccc21
inactive: [1] -38.6% | [2] -17.2% | [3] -14.2% | [4] -14.9% | [5] -19.9% | [6] -13.4%

Cc1[nH]c2nccn2c(=O)c1CCCl
inactive: [1] 10.2% | [2] -14.7% | [3] 9.6% | [4] -13.2% | [5] -13.6% | [6] 7.1%

CC(=O)OC1[C@@H](OC(C)=O)[C@H](OC(C)=O)C2(CO2)[C@H](OC(C)=O)[C@H]1OC(C)=O (stereo partly specified)
inactive: [1] -7.05% | [2] -4.45% | [3] -6.4% | [4] -29.6% | [5] -0.15% | [6] 12.8%

O=C1NCCS(=O)(=O)N2CCC[C@@H]12
inactive: [1] 54.4% | [2] -20% | [3] 5.1% | [4] 21.4% | [5] -19.6% | [6] -14.9%

O=[N+]([O-])c1ccc(NCn2c(=S)sc3ccccc32)cc1
inactive: [1] 13.7% | [2] -27% | [3] 11.4% | [4] 2.15% | [5] 2.8% | [6] 3.6%

C=CCOCn1ccc(NC(=O)c2ccccc2)nc1=O
inactive: [1] -58% | [2] -57.1% | [3] -37% | [4] -3.15% | [5] -8.4% | [6] -22.3%

CCOC(=O)C(C)c1nc2ccc(C(F)(F)F)cc2[nH]c1=O (stereo unspecified)
inactive: [1] 2.15% | [2] 16.7% | [3] 40.4% | [4] 14.2% | [5] 43.4% | [6] 39.5%

COc1ccc(-c2c(C(=O)O)cc(O)c3c(OC)c(OC)c(OC)cc23)cc1OC
inactive: [1] -2.8% | [2] 4% | [3] -17.6% | [4] -9.2% | [5] 2.7% | [6] 32.5%

COCCOC(=O)c1ccccc1C
inactive: [1] 8.7% | [2] 2.35% | [3] 0.3% | [4] -27.6% | [5] 11.8% | [6] 0.55%

O=C1CSC(c2ccccc2[N+](=O)[O-])N1c1ccc(-n2c(-c3ccccc3)nc3ccccc3c2=O)cc1 (stereo unspecified)
inactive: [1] -8.95% | [2] -10.1% | [3] -4.05% | [4] -16.1% | [5] 13.3% | [6] 7.6%

CCOC(=O)c1ccc(NC(=O)c2cnccn2)cc1
inactive: [1] -6.5% | [2] 0.3% | [3] -17.7% | [4] -15.4% | [5] -20.4% | [6] -2%

Cc1ccc(N=Nc2c(O)c3ccccc3[nH]c2=O)c(S(=O)(=O)N(C)C)c1
inactive: [1] 29.7% | [2] -24.2% | [3] -24.9% | [4] 29.6% | [5] -27.2% | [6] -17.5%

Cc1ccccc1S(=O)(=O)OC1NS(=O)(=O)c2ccccc21 (stereo unspecified)
inactive: [1] 15.8% | [2] -1% | [3] -36.9% | [4] -15.6% | [5] -23.3% | [6] 2.9%

COC(=O)C(=O)OC
inactive: [1] 27.1% | [2] -10% | [3] -11.3% | [4] -39% | [5] 1.15% | [6] -3.35%
